Compounds with a hit are over-represented: about 21% of the library has one in this group of screens.
NS1 inh: influenza NS1 inhibition; Potency, µM (top dose mostly 46.1 µM); 270,000 compounds, 0.4% hits; AID 2326; further: actives are rising curves; nearly all actives have a fitted effect of over 50% in size
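S. cerevisiae expressing influenza A NS1, grown in glucose, washed, then diluted 1:100 into pH 6.0 -URA galactose medium with 23 nl compound. Growth recovery read as OD600; NS1-free strain serves as control.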
Cycloheximide cs: counter-screen for Shiga toxin inhibitors: cycloheximide protein synthesis inhibition | max response, % | 300,000 compounds, 12% hits | cell reporter, cycloheximide protein synthesis inhibition counterscreen; in the data active means max response mostly above about 13%, no sharp cut-off; inactive means mostly below about 14%; further: read at 38.3 µM for the half of the compounds with a filed dose
Pf growth 96h: inhibits malaria parasite growth, 96 h | P. falciparum luciferase reporter growth, 96 h | AID 504834 | Potency, µM (titrated, usually from 28.7 µM), most hits filed as inhibitors | 320,000 compounds, 6.9% hits; active means well fitted inhibition curve with a large enough effect; inconclusive means small, poorly fitted or top-dose-only effect, or another doubt; inactive means no such curve, though single readings can be large or run the other way
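P. falciparum expressing integrated firefly luciferase, in erythrocytes at 2% hematocrit, 0.05% parasitemia, incubated with compounds 96 h at 37 C, 5% CO2. Growth inhibition read as loss of luminescence; two-generation exposure targets delayed-death apicoplast inhibitors.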
SARS PLP yeast: SARS-CoV PLP inhibition in yeast; S. cerevisiae expressing SARS-CoV PLpro, growth rescue; Potency, µM (highest dose often 32.9 µM), hits mostly activators; 330,000 compounds, 0.19% hits; AID 485353; further: nearly all actives have a fitted effect of over 55% in size
Pf growth 48h: inhibits P. falciparum growth in the first generation, 48 h. P. falciparum luciferase growth in erythrocytes, 48 h. Potency, µM (doses to about 28.7 µM), hits mostly inhibitors. 310,000 compounds, 5.9% hits; active means well fitted inhibition curve with a large enough effect; inconclusive means small, poorly fitted or top-dose-only effect, or another doubt; inactive means no such curve, though single readings can be large or run the other way
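Erythrocytes infected with P. falciparum carrying an integrated firefly luciferase reporter (2% hematocrit, 0.1% parasitemia final) were exposed to compounds in RPMI 1640 with 0.5% Albumax at 37 C, 5% CO2. Growth inhibition was scored as reduced luminescence.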
Shiga toxin inh: inhibitors of Shiga toxin in Vero cells; 290,000 compounds, 9.2% hits; Vero cells, Shiga toxin protein synthesis inhibition reporter; inhibition, % at 38.7 µM; in the data active means inhibition mostly above about 28%, no sharp cut-off; inactive means mostly below about 43%
Large screens that a line does not name were inactive. Unless noted, the call rests on the fitted dose curve.

NC(=O)c1sc2nc(-c3ccco3)ccc2c1N	Cycloheximide cs 37, Shiga toxin inh 110
CCCCNc1cc(C)nc(NCc2ccccc2)n1	Pf growth 96h 0.83µM, Pf growth 48h 1.5µM
O=C(c1ccccc1)n1ccc(-c2cnc(-c3ccccc3)s2)n1	Cycloheximide cs 40, Shiga toxin inh 97 (no result: Pf growth 48h)
COc1ccc(-c2noc(-c3cccc(Cl)c3)n2)cc1OC	none
CSCCCNC(=S)N(C)CC(=O)Nc1ccc(C)cc1	none (no result: NS1 inh)
CC(C)(C)n1nnnc1C(c1ccc(Cl)cc1)N(Cc1cccnc1)Cc1ccco1 (stereo unspecified)	Pf growth 48h inconclusive
Cn1cnc2c(=O)[nH]cc([N+](=O)[O-])c21	Pf growth 96h inconclusive, Pf growth 48h inconclusive
Clc1ccc(CNC2CCN(Cc3ccccc3)CC2)cc1	Pf growth 96h inconclusive, Pf growth 48h 4.1µM (no result: Shiga toxin inh)
Cc1cccc(NC(=O)CCc2ccc(C)o2)c1	Cycloheximide cs 18, Pf growth 96h inconclusive
Cc1ccccc1C(=O)Nc1ccnn1C1CCN(C(=O)C2CCOC2)CC1 (stereo unspecified)	none
CCC(CC)c1nnc(NC(=O)CCc2ccccc2)s1	none
CCOc1ccc(OCC)c(S(=O)(=O)NC2CC(C)(C)NC(C)(C)C2)c1	none
O=C(COC(=O)CCc1ccccc1)NCc1ccc2c(c1)OCO2	none (no result: NS1 inh, Cycloheximide cs, Pf growth 96h, Pf growth 48h, Shiga toxin inh)
CN(Cc1cccc(F)c1)C(=O)c1ccc(S(=O)(=O)N2CCOCC2)cc1	Pf growth 48h inconclusive (no result: NS1 inh, Cycloheximide cs, Shiga toxin inh)
Cc1ccccc1C(=O)NCCNC(=O)c1cnccn1	none
O=C(CN1CCN(c2ccccc2F)CC1)N1CCc2ccccc21	Cycloheximide cs 14.5
CCN1CCN(C(=O)c2ccc(OC3CCN(CCc4ccccc4)CC3)cc2)[C@@H](C)C1=O	Pf growth 96h 3.7µM, Pf growth 48h inconclusive
Cc1ccccc1C(=O)Nc1ccc(Br)c(C)n1	Cycloheximide cs 49, Pf growth 96h inconclusive, Shiga toxin inh 81
COc1cccc(CC2(CO)CCCN(Cc3ccc(C)s3)C2)c1 (stereo unspecified)	Pf growth 96h inconclusive, Pf growth 48h inconclusive
COc1ccc(CCC(=O)Nc2sccc2C#N)cc1	Cycloheximide cs 51, Shiga toxin inh 131 (no result: NS1 inh)
COc1ccc(-c2nnc(SCC(=O)NCc3ccco3)o2)cc1	Cycloheximide cs 22, Shiga toxin inh 92
Fc1ccccc1COc1ccc(-c2nnn(Cc3ccccc3F)n2)cc1	none (no result: Pf growth 96h, Pf growth 48h)
CCOC(=O)c1ccc(Oc2nc(NC)nc(OC)n2)cc1	Pf growth 48h 13µM
CO/N=C/c1ccc(N2CCCC2)c([N+](=O)[O-])c1	Cycloheximide cs 31 (no result: NS1 inh)
O=C(Nc1ccccc1)c1cc2ccc3ccccc3c2s1	Cycloheximide cs 47, Shiga toxin inh 92
O=C(NC(=S)NCc1ccccc1)c1cccnc1	Pf growth 96h inconclusive (no result: NS1 inh)
Cc1ccc(OCC(=O)Nc2ccc3c(c2)OCO3)cc1C	Cycloheximide cs 25, Pf growth 96h inconclusive, Shiga toxin inh 29
CC(C)(C)n1ncc2c(=O)n(CC(=O)c3ccc(Cl)cc3)cnc21	Cycloheximide cs 78, Pf growth 96h inconclusive, Shiga toxin inh 84
CCN(CC)S(=O)(=O)c1ccc(N2CCCC2)c(NC(=O)Cc2ccc(OC)cc2)c1	Pf growth 96h inconclusive, Pf growth 48h inconclusive (no result: NS1 inh)
Cc1ccc(NC(=S)NNC(=O)c2nn(C)cc2Cl)cc1	Cycloheximide cs 19
COc1cc(OC)cc(C(=O)Nc2ccc(Nc3ccccc3)cc2)c1	none
CC(=NCCc1c(C)[nH]c2ccc(OC(F)(F)F)cc12)C1=C(O)CC(c2ccccc2)CC1=O (stereo unspecified)	Pf growth 48h inconclusive (no result: NS1 inh)
COc1cc2c(cc1OC)CN(S(=O)(=O)c1ccc(Cl)nc1)CC2	none (no result: NS1 inh, Cycloheximide cs, Shiga toxin inh)
COc1cc(/C=N/Nc2nncc3ccccc23)cc(OC)c1OC	Cycloheximide cs 39, Shiga toxin inh 87
CCOC(=O)N1CCC(N(CCN(C)C)C(=S)Nc2ccc(OCC)cc2)CC1	none (no result: NS1 inh)
CCC1CCCCN1Cc1nc2ccccc2c(=O)n1CC(C)=O (stereo unspecified)	Cycloheximide cs 34, Pf growth 96h inconclusive, Pf growth 48h inconclusive, Shiga toxin inh 75
CCn1c(=O)cc(SCC(=O)NCc2cccnc2)c2ccccc21	Pf growth 96h 9.3µM
Nc1ccc(Br)cc1C(=O)O	Pf growth 96h inconclusive
O=C(c1ccc(CS(=O)c2cccc(Cl)c2)o1)N1CCOCC1 (stereo unspecified)	Pf growth 96h inconclusive, SARS PLP yeast inconclusive
Cc1ccc(SCC(=O)Nc2ccc(-c3nc4ccccc4[nH]3)cc2)cc1	Pf growth 48h 12µM
COc1cccc(-c2cc(C(=O)N/N=C/c3ccco3)c3ccccc3n2)c1	NS1 inh inconclusive, Cycloheximide cs 26, Pf growth 96h inconclusive, Pf growth 48h inconclusive, Shiga toxin inh 67
Cc1cc(C)nc(NCCCc2ccccc2)n1	Pf growth 96h 13µM
O=C(NCc1ccc2c(c1)OCO2)c1cc(-c2ccccc2)on1	none (no result: Pf growth 96h)
CCSc1nc(C)c(C(C)=O)cc1C#N	none (no result: Pf growth 48h)
CC(NC(=O)c1cc(COc2c(F)cccc2F)on1)c1cnn(-c2ccccc2)c1 (stereo unspecified)	Cycloheximide cs 25, Pf growth 96h inconclusive, Shiga toxin inh 76
CC(=O)c1c(C)[nH]c(C(=O)OCC(=O)Nc2cc(C(F)(F)F)ccc2N2CCOCC2)c1C	Pf growth 48h inconclusive
Cc1ccc(OCc2nnc(SCC(=O)Nc3cccc4ccccc34)n2-c2ccccc2)cc1	NS1 inh inconclusive, Pf growth 96h 13.1µM, Pf growth 48h inconclusive
COc1ccc(NC(=S)Nc2cc(C)cc(C)n2)cc1OC	Cycloheximide cs 21, Pf growth 96h inconclusive
CN1CCN(CCCNc2c(C=O)c(=O)[nH]c3ccccc23)CC1	none
O=C(Nc1ccc(Cl)c([N+](=O)[O-])c1)c1ccco1	Cycloheximide cs 20
Cc1ccc(NC(=O)C(=O)NCCCN2CCCC2=O)cc1	none (no result: NS1 inh, Cycloheximide cs, Shiga toxin inh)
O=C(Nc1ccc(Oc2cccc3ccccc23)cc1)c1ccco1	Cycloheximide cs 29 (no result: Pf growth 48h)
CCOC(=O)COc1ccc2c(c1)c(C(C)=O)c(C)n2-c1ccc(OC)cc1	Shiga toxin inh 145.0
COc1ccccc1CNC(=O)c1sccc1C	none
O=C(Nc1nnc(C2CCCO2)s1)c1cccs1 (stereo unspecified)	Cycloheximide cs 17 (no result: Pf growth 96h)
C=CC[C@@H](CC(=O)NCCO)C(=O)N[C@H](COC(=O)[C@H](CC=C)CC(=O)OC(C)(C)C)Cc1c[nH]c2ccccc12	none (no result: NS1 inh, Cycloheximide cs, Pf growth 96h, Pf growth 48h, Shiga toxin inh)
CCOc1ccc(-c2cnc(NCc3cccc4ccccc34)n2CCOC)cc1	Pf growth 48h inconclusive

High-throughput results as filed in PubChem BioAssay.
